# The full ranking holds about 18,000 sequences; the median of “log2 normalized intensity” is about 0.39, and the highest 2% start at about 6.6. The list comes from a sample in which the highest values are over-represented; it also holds similar and randomly drawn sequences.
# Target: T1, HNF4alpha2 (COS-7 nuclear extract) (Homo sapiens, UniProt P41235 1-474)
# T1 sequence: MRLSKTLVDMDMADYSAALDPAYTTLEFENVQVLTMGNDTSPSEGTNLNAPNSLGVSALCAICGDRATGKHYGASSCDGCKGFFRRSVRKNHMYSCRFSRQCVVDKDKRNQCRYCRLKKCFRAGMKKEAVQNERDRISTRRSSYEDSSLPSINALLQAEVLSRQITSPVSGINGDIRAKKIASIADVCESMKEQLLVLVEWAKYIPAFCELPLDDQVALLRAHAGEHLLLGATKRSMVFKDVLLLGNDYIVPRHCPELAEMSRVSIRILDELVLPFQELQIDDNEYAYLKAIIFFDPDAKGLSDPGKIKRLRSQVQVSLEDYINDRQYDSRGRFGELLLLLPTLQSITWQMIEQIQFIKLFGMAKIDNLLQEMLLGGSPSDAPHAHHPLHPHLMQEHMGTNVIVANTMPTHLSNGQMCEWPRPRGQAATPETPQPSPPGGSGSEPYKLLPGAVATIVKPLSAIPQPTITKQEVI
# Test: protein-binding microarray; COS-7 nuclear extract on double-stranded Agilent 4x180k PBM; binding buffer, salt, pH and temperature not given in the material; high values mean tight binding
# Details: chain copies: 2; label: 3' end of strand 1 on the slide; dsDNA, one strand shown
# Summary of the method: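 Binding signal was defined as the normalized, background-corrected gProcessedSignal reported by Agilent software. It came from nuclear extracts of COS-7 cells transiently transfected with a human HNF4α isoform expression vector, applied to a custom Agilent SurePrint G3 4x180k array. That array held ~44,000 test sequences in quadruplicate as double-stranded ~60-nt oligonucleotides, and bound HNF4α was imaged at 2-µm resolution on an Agilent G2565CA scanner.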
row,Sequence,binding signal [log2 normalized intensity]
1,AGAGCAAGGGTCAAGGGTCATTTGTTTTTAGCCTAGGGAGATTAGAGTATCGGTCGA,5.91
2,TGCCTTTGATCAGGGACCTTTGTTCCTTTAGCCTAGGGAGATTAGAGTATCGGTCGA,4.43
3,TCTTCCTAGGCAATCCCATGACCTTTGTACGCCTAGGGAGATTAGAGTATCGGTCGA,8.78
4,TAGGGCCTTGCTATGGAGTGGACTTTGGCTGCCTAGGGAGATTAGAGTATCGGTCGA,6.16
5,GCCAGCCAGGGCCACCCATCAGTGGACTTTGCCTAGGGAGATTAGAGTATCGGTCGA,6.63
6,AAGGCTGTCACACTGGCCTTTGCCCTCGCTGCCTAGGGAGATTAGAGTATCGGTCGA,4.98
7,GGCCCATTTTCCCATGGTCTGTAGAAGGCGGCCTAGGGAGATTAGAGTATCGGTCGA,0.306
8,GGGTTTGTTTTTTGCCCTTTGTACCCACACGCCTAGGGAGATTAGAGTATCGGTCGA,7.67
9,CGGGAGGCAAGATAAGGGTAATCACCCCCAGCCTAGGGAGATTAGAGTATCGGTCGA,2.34
10,CCACTGCGACCTTTGCCCTCCCTAAATCCAGCCTAGGGAGATTAGAGTATCGGTCGA,6.95
11,CCATCCTACAGGGTATGAATTTAACCTTTGGCCTAGGGAGATTAGAGTATCGGTCGA,4.2
12,CTGGTGTGCTTTCTGTCCTCTCAAAGTCCAGCCTAGGGAGATTAGAGTATCGGTCGA,3.7
13,TGGGGTATCAGGTGGTGATGGTGGGAGGGAGCCTAGGGAGATTAGAGTATCGGTCGA,0.113
14,CCCCGCCTTGGCCTCCCGGAGAGGCCCCGCGCCTAGGGAGATTAGAGTATCGGTCGA,2.49
15,GCAAGCTTGACCTTTGATCCAGGCTCAGTGGCCTAGGGAGATTAGAGTATCGGTCGA,7.48
16,GTAGAGACCTGTCTTCCTGGTGACCTTTGTGCCTAGGGAGATTAGAGTATCGGTCGA,7.11
17,TGCCCCTTCACATATTTTGAAAGAAAGAGAGCCTAGGGAGATTAGAGTATCGGTCGA,1.68
18,AACTTCTTATCACTTGGTGGACATGGTTCAGCCTAGGGAGATTAGAGTATCGGTCGA,2.02
19,AGGTCGCAAGCACTGGCTCTGGGGTCAAAGGCCTAGGGAGATTAGAGTATCGGTCGA,3.1

row,Sequence,binding signal [log2 normalized intensity]
1,TTATCTTACATGCCTTATCTGGTTCAAAGGGCCTAGGGAGATTAGAGTATCGGTCGA,2.9
2,AGGGTTCAAACTCCAGCTCTGATACTTTCTGCCTAGGGAGATTAGAGTATCGGTCGA,3.12
3,TGGCTAAGACAGGGGCTATTTCTGACCTTTGCCTAGGGAGATTAGAGTATCGGTCGA,6.5
4,TCCAGGCTTGTCCTTTTGACCACAGTTATCGCCTAGGGAGATTAGAGTATCGGTCGA,2.33
5,TCTGGTGCCAAGGAGCCTCTGCAACCTTTGGCCTAGGGAGATTAGAGTATCGGTCGA,2.46
6,TTCCACCTGGAATGCACTTGTTCCGGATAGGCCTAGGGAGATTAGAGTATCGGTCGA,1.11
7,CCCTCCTCCTTTTTTTCCCCTCCCTCAGCTGCCTAGGGAGATTAGAGTATCGGTCGA,3.64
8,CTATCTCAGATAGCTTTAGCCGGACTTTGTGCCTAGGGAGATTAGAGTATCGGTCGA,5.18
9,TGCCCTTTGCCTGGTGATCTTTGTTAGACCGCCTAGGGAGATTAGAGTATCGGTCGA,2.7
10,CAAACTTCTCCACTCTTCATAATTACCATTGCCTAGGGAGATTAGAGTATCGGTCGA,0.957
11,CAATAAGGACTTTGGACCGTCTTGTGGATCGCCTAGGGAGATTAGAGTATCGGTCGA,5.92
12,CAGCAACACTCTACTACTTGACCTTTGAAAGCCTAGGGAGATTAGAGTATCGGTCGA,6.06
13,TCTTGACCAGGCAAGCTTGACCTTTGATCCGCCTAGGGAGATTAGAGTATCGGTCGA,10.2
14,ATATTCACTATCTGATCCTTTACAGAGATAGCCTAGGGAGATTAGAGTATCGGTCGA,-0.305
15,CCAGTGAGACCCATTTTGGACTTTGACCTCGCCTAGGGAGATTAGAGTATCGGTCGA,11.9
16,ATTATCTGCTTTTATGACCTTTGACTGCAGGCCTAGGGAGATTAGAGTATCGGTCGA,6.64
17,TAAACTTTTGATTGCTTAGGCTCTTGTTATGCCTAGGGAGATTAGAGTATCGGTCGA,-0.703
18,GAGTGTCCTGCCCCCTGGAGGAGTGAGGGAGCCTAGGGAGATTAGAGTATCGGTCGA,1.34
19,CAGTTTGAAATTAGGCAATATGAGTAGAGCGCCTAGGGAGATTAGAGTATCGGTCGA,-0.693

row,Sequence,binding signal [log2 normalized intensity]
1,CTACAGGTATGCCTTTGAAGAGTACAGCCTGCCTAGGGAGATTAGAGTATCGGTCGA,-0.571
2,CCTCGCCTATGGTATGTATGGAATGTCACTGCCTAGGGAGATTAGAGTATCGGTCGA,1.63
3,AGAGCACAACCTTTGGCCGTGCATGCTTGGGCCTAGGGAGATTAGAGTATCGGTCGA,1.84
4,AGTGGACTTTGACCTTGTTTTCAATGACTAGCCTAGGGAGATTAGAGTATCGGTCGA,7.31
5,AGAAGCTTGGTATGTCTGATGAATAGAAAGGCCTAGGGAGATTAGAGTATCGGTCGA,0.62
6,CCCCCACTGCCTGACCCCAAGTAATAGCCGGCCTAGGGAGATTAGAGTATCGGTCGA,5.25
7,CCACTCTTTTTTAGACTTTGACCTCCATATGCCTAGGGAGATTAGAGTATCGGTCGA,7.61
8,ATCCCCGCTCCCCTCCCCCACCCGCGGTCCGCCTAGGGAGATTAGAGTATCGGTCGA,6.38
9,ACACCGTATCATCAAACCTGTTATTTGCGCGCCTAGGGAGATTAGAGTATCGGTCGA,1.25
10,TTGGACTTTGACCTCCAAAATTATAAGTCAGCCTAGGGAGATTAGAGTATCGGTCGA,8.25
11,TGATAAGCAAGATGACTTTGGTCTAGACACGCCTAGGGAGATTAGAGTATCGGTCGA,0.829
12,AGTGGAGAAATAACATTAATGGAAATGCCTGCCTAGGGAGATTAGAGTATCGGTCGA,-0.84
13,CTTTATACCTGTACGTTACTCTGTACCTCGGCCTAGGGAGATTAGAGTATCGGTCGA,1.19
14,TGTCGTTTGCTTAGTCTTATCTGAGGTGCCGCCTAGGGAGATTAGAGTATCGGTCGA,0.932
15,CCTATATAGTTGAGATTGTAACCGTAAATGGCCTAGGGAGATTAGAGTATCGGTCGA,1.55
16,TCACCATATCCCTGAGAGGCCAGTTTGACCGCCTAGGGAGATTAGAGTATCGGTCGA,2.83
17,GACCTGTCTTCCTGGTGACCTTTGTTTGGTGCCTAGGGAGATTAGAGTATCGGTCGA,4.94
18,CTTACTTGGCATCATCAAACAAGATTTATCGCCTAGGGAGATTAGAGTATCGGTCGA,-0.732
19,TATGCCCCCCCACCCCACACACACACAGCAGCCTAGGGAGATTAGAGTATCGGTCGA,6.17
